Screening data (PubChem)
In the library only some 3.7% were active in any assay of this set; here they are far more common.
PfHsp90 set2 = growth inhibition of yeast expressing Plasmodium Hsp90; 310,000 compounds, 0.32% hits; AID 504621; inhibition, % at 9.4 µM; S. cerevisiae expressing PfHsp90, BacTiter-Glo ATP, 48 h; yeast lacking PDR1 and PDR3 efflux regulators;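 active = every replicate shows inhibition above about 80%, whatever the replicate mean, limit read from the data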;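 also: 0% = DMSO neutral controls and 100% = 20 µM radicicol positive controls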
tim23-1 inh = tim23-1 yeast growth inhibition; 330,000 compounds, 1.3% hits; S. cerevisiae tim23-1 growth, BacTiter-Glo luminescence, 24 h; inhibition, % at 20 µM; AID 463212;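 active = growth inhibition of the mutant yeast at or above 50%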;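 also: temperature-sensitive mutant grown at 25 °C; plate controls were DMSO-treated mutant yeast for no effect and medium wells lacking yeast for full effect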
NALP3 yeast inh = inhibitors of NALP3 inflammasome in yeast. 330,000 compounds, 0.39% hits. inhibition, % at 10 µM. Yeast reconstituted NLRP3/ASC/caspase-1, beta-gal luminescence, 24 h;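 active = inhibition of 50% or more; inactive = inhibition below 50%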;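 also: plate controls were induced DMSO wells for no effect and uninduced yeast grown without galactose for full effect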
TIM10 inh = TIM10 yeast growth inhibition | inhibition, % at 10 µM | 330,000 compounds, 1.4% hits | S. cerevisiae TIM10 strain growth, BacTiter-Glo luminescence, 24 h;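 active = inhibition of 40% or more at the single tested concentration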;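 also: wild-type TIM10 isogenic control strain grown at permissive 25 °C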
tim10-1 inh = tim10-1 yeast growth inhibition | S. cerevisiae tim10-1 ts strain growth, BacTiter-Glo, 24 h | 330,000 compounds, 2.2% hits | inhibition, % at 20 µM;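 active = inhibition of at least 40%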;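 also: mutant grown at 25 °C; 0% = DMSO wells with yeast and 100% = wells holding no yeast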
tim10-1 conf = confirmation of tim10-1 mutant yeast growth inhibitors; inhibition, % at 20 µM; S. cerevisiae tim10-1 ts strain growth, BacTiter-Glo, 24 h; AID 463213; shares compounds with tim10-1 inh; 7,400 compounds, 56% hits;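 active = inhibition of yeast growth at or above a set limit in either of two repeat tests at 20 µM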;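 also: tim10-1 mutant grown at permissive 25 °C to find synthetic lethal compounds; 0% = DMSO yeast wells and 100% = medium wells without yeast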
* hit, by the source's call; . = no result shown.

SMILES | PfHsp90 set2 | tim23-1 inh | NALP3 yeast inh | TIM10 inh | tim10-1 inh | tim10-1 conf
Cc1cc(C(=O)N/N=C/c2c(C)nn(-c3ccccc3)c2C)n[nH]1 | -15.7 | 1.2 | 15.6 | -9.5 | -3.8 | .
O=C(NC1CCCC1)C(c1ccncc1)N(CC1CCCO1)C(=O)Cn1nnc(-c2cccs2)n1 (stereo not given) | 0.1 | 12.9 | 12.8 | 14.8 | 10.9 | .
CCN1C[C@@H]2[C@@H]3C(=O)N(C)C(=O)[C@@H]3[C@](Cc3ccccc3)(C1=O)N2C(=O)c1ccccc1 | -14.1 | . | . | . | . | .
CC1CCCCN1C(=O)C1CCN(c2nc(-c3ccccc3)nc3c2CCC3)CC1 (stereo not given) | -2.7 | 49.2 | 14.5 | 15.8 | 56.4* | 9.7
S=c1[nH]nc(-c2ccccc2Br)n1Cc1ccccc1 | 13.4 | 29.2 | 15.5 | 21.2 | 41.1* | 25.5
COc1ccccc1NC(CC(=O)c1ccccc1)C(=O)OCC(=O)c1ccc(Br)cc1 (stereo not given) | -9.1 | 39.7 | -10.3 | 15.0 | 45.0* | 37.2*
N#Cc1ccncc1S(=O)c1ccc(Cl)cc1 (stereo not given) | -13.1 | 10.4 | 11.3 | 11.3 | 4.4 | .
CCCCC1C2=C(CC(C)(C)CC2=O)OC2=C1C(=O)CC(C)(C)C2 | 23.0 | 48.4 | 17.5 | 19.1 | 44.0* | 37.9*
C=CC[C@@H](Cc1ccc(F)cc1)C(=O)OC[C@@H]1CCCN1C(=O)[C@@H](CC=C)CC(=O)N[C@@H](CO)Cc1ccccc1 | -10.3 | 35.4 | 13.0 | 7.9 | 30.0 | .
O=C(c1cc(-c2cccc(Cl)c2)on1)N1CCN(c2ccccc2)CC1 | 13.4 | 20.4 | 10.5 | 32.0 | 2.5 | .
CC(C)Sc1nc2c(c(=O)n(C)c(=O)n2C)n1Cc1ccc(Cl)cc1 | -41.9 | 22.9 | 12.0 | -17.9 | 1.3 | .
COc1ccc(CC(=O)OCC(=O)NC(=O)NC23CC4CC(CC(C4)C2)C3)cc1 | 7.2 | 35.8 | 15.9 | 29.7 | 40.4* | 12.4
Cc1ccc(-n2c(-c3ccco3)nc3nc4ccccc4nc32)cc1 | -11.6 | 0.8 | 22.5 | 13.4 | 10.8 | .
O=C(Cc1cccc2ccccc12)N1CCN(c2ncccn2)CC1 | 10.4 | 10.1 | 19.8 | 2.0 | 27.4 | .
O=C1CN(C(=O)/C=C/c2cccc(Cl)c2)c2ccccc2N1 | 2.2 | 22.1 | 20.5 | 26.9 | 40.6* | 33.6*
CCOc1ccccc1NC(C)C(=O)Nc1cc(C(F)(F)F)ccc1N1CCOCC1 (stereo not given) | -30.9 | 45.4 | 18.5 | 33.4 | 40.3* | 24.6
CCSc1cc(C)nc2c(-c3ccccc3)c(C)nn12 | -0.6 | 36.0 | 1.7 | 6.7 | 40.2* | 16.8
CCC(C)c1ccc(NC(=S)Nc2ccc(OC)c(OC)c2)cc1 (stereo not given) | 5.4 | 38.6 | 19.8 | 29.3 | 44.1* | 32.5*
COc1ccc(-n2c(Cn3c(=O)sc4ccccc43)nnc2SCC(=O)N2CCOCC2)cc1 | 23.9 | -0.8 | 3.4 | 11.4 | 2.4 | .
CCCn1c(NC(=O)c2ccccc2)nc2ccccc21 | 6.6 | 19.5 | 15.8 | 4.4 | 24.3 | .
O=S(=O)(O)c1cccc2c(N=Nc3ccc(O)c4ncccc34)cccc12 | -4.0 | . | . | . | . | .
Oc1ccc(/C=N/Nc2nccnc2Cl)cc1 | -3.4 | 34.7 | 4.2 | 30.4 | 46.7* | 40.5*
O=C(NCc1ccc2c(c1)OCO2)NC12CC3CC(CC(C3)C1)C2 | 10.6 | 42.8 | 26.5 | 30.7 | 40.9* | 29.8*
O=C(NCCN1C(=O)S/C(=C\c2ccc(OC(F)F)cc2)C1=O)C1=COCCO1 | . | 43.1 | 11.3 | 28.5 | 44.1* | 29.1
O=C(NCCC1=CCCCC1)NC12CC3CC(CC(C3)C1)C2 | -27.5 | 33.2 | 3.2 | 36.0 | 40.7* | 32.5*
SMILES | PfHsp90 set2 | tim23-1 inh | NALP3 yeast inh | TIM10 inh | tim10-1 inh | tim10-1 conf
COC(=O)c1c(-c2ccc(Br)cc2)noc1N | . | 16.4 | 32.7 | 30.8 | 46.5* | 28.6
OC1(C#Cc2c(-c3ccsc3)oc3ccc(N4CCOCC4)cc23)CCCCC1 | -37.2 | 30.8 | -0.7 | 24.4 | 41.0* | 5.4
Cc1ccc(-c2[nH]nc3c2C(C)C(C#N)=C(N)O3)cc1 (stereo not given) | -7.3 | 37.5 | 15.0 | 39.8 | 40.5* | 32.5*
O=C(CNC(=O)c1[nH]cnc1C(=O)NC(c1ccccc1)c1ccccc1)OCc1ccccc1 | . | 14.1 | 0.7 | 11.4 | 22.9 | .
CC1(CO)COC2(OC1)C(=O)Nc1ccccc12 (stereo not given) | -23.0 | 10.1 | 1.6 | -4.8 | 8.4 | .
O=C(Nc1ccccc1N1CCOCC1)c1cccc2c(Br)cccc12 | 8.3 | 35.5 | 23.1 | 18.3 | 30.4 | .
CC(=O)Oc1ccc2c(C)cc(=O)oc2c1C(=O)c1ccccc1 | -31.3 | 10.4 | 1.0 | 1.9 | 6.6 | .
CCn1ccnc1CN(C)C(=O)C1CCC(=O)N(Cc2cccc(C(F)(F)F)c2)C1 (stereo not given) | -15.1 | 0.0 | 26.0 | -7.3 | 8.1 | .
Cn1c(=O)c2c(nc(SCC(=O)N3CCCCCC3)n2C)n(C)c1=O | 3.7 | 1.7 | 17.0 | -8.2 | 23.2 | .
c1ccc2c(c1)ccc1nnc(SCc3ccc4c(c3)OCO4)n12 | 24.9 | 40.4 | 30.5 | 5.0 | 42.0* | 19.9
COc1ccc(-c2cn(-c3ccc(OC)cc3)c3[n+]2-c2ccccc2CC3)cc1 | -6.6 | 24.8 | 6.9 | 23.3 | 52.9* | 40.1*
COC(=O)c1[nH]c2ccc(Br)cc2c1NC(=O)CN1CCCc2ccccc21 | -17.9 | 35.3 | 14.4 | 23.4 | 46.1* | 34.2*
COc1ccc(C(=S)N2CCCCC2)cc1Br | 26.7 | 28.3 | 3.3 | 0.9 | 31.1 | .
CC1=CC(C)(C)Nc2ccc(OC(=O)c3cccnc3)cc21 | 11.5 | 32.7 | 7.8 | 13.2 | 40.4* | 24.6
C/C(CC(=O)NCC(C)C)=N\NC(=O)COc1cc(C)c(Br)cc1Br | 2.6 | 16.2 | 6.6 | 15.8 | 17.4 | .
Cc1cc(C(=O)N2CCc3c([nH]c4ccccc34)C2c2cccc(Cl)c2)nn1C (stereo not given) | -22.0 | 35.3 | 9.7 | 16.8 | -5.0 | .
CCc1cccc(N(C(=O)c2csnn2)C(C(=O)NC2CCCCC2)c2cccnc2)c1 (stereo not given) | -9.2 | 10.2 | 5.2 | 4.7 | 9.5 | .
C=C(C)COc1ccc(-c2[nH]ncc2Oc2ccccc2OC)c(O)c1 | 8.7 | 42.5 | 14.9 | 27.7 | 55.4* | 39.4*
O=C(Nc1ccccc1)N1N=CCC1c1ccccc1 (stereo not given) | -10.5 | 14.5 | 7.4 | -2.1 | 22.5 | .
CC(C)OCCCNC(=O)c1c(N)n(/N=C/c2cccs2)c2nc3ccccc3nc12 | -10.6 | 11.3 | -2.5 | 3.4 | 9.4 | .
O=C(Cc1ccc(Cl)cc1)Nc1ccc(Br)cn1 | -12.8 | 31.1 | 8.2 | 16.5 | 40.8* | 15.6
CCCCNC(=O)c1cc(-c2ccc(F)cc2)on1 | -10.3 | 15.4 | 23.9 | -15.1 | 1.0 | .
Cc1ccn2c(NC(=O)c3cccs3)c(-c3ccccc3)nc2c1 | -27.2 | 21.8 | 11.1 | 12.8 | 0.7 | .
Cc1nn(-c2nnc(NCc3ccccc3)nn2)c(C)c1Br | -18.8 | 34.6 | 29.4 | 12.6 | 48.7* | 27.9
CCOc1cc(/C=C2\C(=O)N(c3nc(-c4ccc(Br)cc4)cs3)N=C2c2ccccc2)ccc1O | -11.1 | 23.7 | -9.9 | 9.9 | 47.4* | 15.3
c1cncc(-c2nc(N3CCCCCC3)c3ccccc3n2)c1 | 14.1 | 43.5 | 1.7 | 25.9 | 49.6* | 32.0*
